3 compounds from PubChem BioAssay (EPA / NIEHS) can be followed below.

Holding throughout (conditions): mRNA level, 48 h; actives raise or lower the signal
Read-out in assay [1]: flavin-containing dimethylaniline monooxygenases 3 (FMO3), FMO3 (gene 2328)
Put plainly: LTEA_HepaRG_FMO3: Life Technologies and Expression Analysis (LTEA) Assay for flavin-containing dimethylaniline monooxygenases 3 (FMO3) using HepaRG (AID 2283453). An outline of the steps:
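Differentiated HepaRG cells in serum-free induction medium, exposed 48 h in duplicate to 8 half-log concentrations up to 100 uM in 0.5% DMSO. FMO3 mRNA by qRT-PCR, normalized to ACTB, GAPDH, POLR2A; bidirectional fit vs DMSO.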

Read-out in assay [2]: Cytochrome P450 (CYP1A1), CYP1A1 (gene 1543)
As to the kind of experiment: LTEA_HepaRG_CYP1A1: Life Technologies and Expression Analysis (LTEA) Assay for Cytochrome P450 (CYP1A1) using HepaRG (AID 2283454). An outline of the steps:
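CYP1A1 transcript levels measured by Fluidigm qRT-PCR against three housekeeping genes, 48 h after chemical dosing of human HepaRG cells (highest concentration 100 uM, half-log steps, 0.5% DMSO vehicle). Gain or loss of signal fitted relative to DMSO.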

Read-out in assay [3]: CFLAR gene, CFLAR (gene 8837)
Put plainly: LTEA_HepaRG_CFLAR: Life Technologies and Expression Analysis (LTEA) Assay for CFLAR gene using HepaRG (AID 2283455). An outline of the steps:
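Differentiated HepaRG cells in serum-free induction medium were exposed 48 h in duplicate to eight half-log concentrations up to 100 uM in 0.5% DMSO; mRNA measured by TaqMan qRT-PCR, normalized to ACTB, GAPDH, POLR2A; bidirectional fitting versus DMSO.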

Read-out in assay [4]: Forkhead box O1 (FOXO1), FOXO1 (gene 2308)
As to the kind of experiment: LTEA_HepaRG_FOXO1: Life Technologies and Expression Analysis (LTEA) Assay for Forkhead box O1 (FOXO1) using HepaRG (AID 2283456). An outline of the steps: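 Differentiated HepaRG cells, in serum-free induction medium with 0.5% DMSO, exposed 48 h in duplicate to 8-point half-log series from 100 uM. FOXO1 mRNA measured by TaqMan qRT-PCR, normalized to ACTB, GAPDH, POLR2A; bidirectional fit versus DMSO.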

Read-out in assay [5]: Forkhead box O3 (FOXO3), FOXO3 (gene 2309)
As to the kind of experiment: LTEA_HepaRG_FOXO3: Life Technologies and Expression Analysis (LTEA) Assay for Forkhead box O3 (FOXO3) using HepaRG (AID 2283459). An outline of the steps: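 Differentiated human HepaRG cells, 48 h post-plating, exposed in duplicate for 48 h in serum-free induction medium; 8-point half-log series from 100 uM in 0.5% DMSO. FOXO3 mRNA by TaqMan qRT-PCR, normalized to ACTB/GAPDH/POLR2A; bidirectional fit versus DMSO.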

Read-out in assay [6]: ABC Transporter (ABCB1), ABCB1 (gene 5243)
Put plainly: LTEA_HepaRG_ABCB1: Life Technologies and Expression Analysis (LTEA) Assay for ABC Transporter (ABCB1) using HepaRG (AID 2283460). An outline of the steps:
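HepaRG cells exposed in duplicate for 48 h in serum-free induction medium to eight half-log concentrations up to 100 uM in 0.5% DMSO. ABCB1 mRNA quantified by qRT-PCR, normalised to ACTB, GAPDH and POLR2A; fitted bidirectionally versus DMSO.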

Read-out in assay [7]: growth arrest and DNA damage 45 (GADD45B), GADD45B (gene 4616)
As to the kind of experiment: LTEA_HepaRG_GADD45B: Life Technologies and Expression Analysis (LTEA) Assay for growth arrest and DNA damage 45 (GADD45B) using HepaRG (AID 2283461). The method, boiled down:
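Transcript level quantified by Fluidigm TaqMan qRT-PCR with three housekeeping genes for normalization, analyzed for up- or down-regulation against 0.5% DMSO. HepaRG cultures dosed 48 h at eight half-log concentrations up to 100 uM, duplicates.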

Read-out in assay [8]: ABC Transporter (ABCC3), ABCC3 (gene 8714)
Put plainly: LTEA_HepaRG_ABCC3: Life Technologies and Expression Analysis (LTEA) Assay for ABC Transporter (ABCC3) using HepaRG (AID 2283462). The method, boiled down:
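Transcript level by TaqMan qRT-PCR, normalised to three housekeeping genes, fitted in both directions relative to vehicle. Chemicals tested in duplicate at eight half-log concentrations up to 100 uM for 48 h on HepaRG cells (0.5% DMSO).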

Read-out in assay [9]: ABC Transporter (ABCB11), ABCB11 (gene 8647)
As to the kind of experiment: LTEA_HepaRG_ABCB11: Life Technologies and Expression Analysis (LTEA) Assay for ABC Transporter (ABCB11) using HepaRG (AID 2283463). An outline of the steps: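 Differentiated human HepaRG cells in serum-free induction medium, dosed in duplicate for 48 h. Eight-point half-log series from 100 uM in 0.5% DMSO; ABCB11 mRNA by qRT-PCR, normalized to ACTB, GAPDH, POLR2A, fitted bidirectionally versus DMSO.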

Read-out in assay [10]: ABC Transporter (ABCC2), ABCC2 (gene 1244)
Put plainly: LTEA_HepaRG_ABCC2: Life Technologies and Expression Analysis (LTEA) Assay for ABC Transporter (ABCC2) using HepaRG (AID 2283464). The method, boiled down: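 Endpoint is ABCC2 transcript level from qRT-PCR, normalized to three housekeeping genes and fitted bidirectionally relative to DMSO. Human HepaRG cells received test chemical for 48 h at up to 100 uM (8 points, half-log steps, 0.5% DMSO), duplicate wells.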

Read-out in assay [11]: Broad substrate specificity ATP-binding cassette transporter ABCG2 (Homo sapiens) (UniProt Q9UNQ0)
As to the kind of experiment: LTEA_HepaRG_ABCG2: Life Technologies and Expression Analysis (LTEA) Assay for ABC Transporter (ABCG2) using HepaRG (AID 2283465). An outline of the steps: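 Differentiated HepaRG cells were exposed for 48 h in serum-free induction medium to 8 half-log concentrations, top 100 uM, in 0.5% DMSO. ABCG2 mRNA was measured by qRT-PCR, normalized to ACTB, GAPDH and POLR2A, with bidirectional fitting versus DMSO.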

Read-out in assay [12]: ATP-citrate lyase (ACLY), ACLY (gene 47)
As to the kind of experiment: LTEA_HepaRG_ACLY: Life Technologies and Expression Analysis (LTEA) Assay for ATP-citrate lyase (ACLY) using HepaRG (AID 2283466). The method, boiled down: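 Differentiated HepaRG cells exposed 48 h in serum-free induction medium to eight half-log concentrations up to 100 uM in 0.5% DMSO, duplicates. Transcript measured by Fluidigm TaqMan qRT-PCR, normalized to ACTB, GAPDH, POLR2A; bidirectional fit versus DMSO.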

Read-out in assay [13]: Peroxisomal acyl-coenzyme A oxidase 1 (ACOX1) gene, ACOX1 (gene 51)
Put plainly: LTEA_HepaRG_ACOX1: Life Technologies and Expression Analysis (LTEA) Assay for Peroxisomal acyl-coenzyme A oxidase 1 (ACOX1) gene using HepaRG (AID 2283467). An outline of the steps: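 HepaRG cells, plated 48 h then switched to serum-free induction medium, were exposed in duplicate for 48 h to 8-point half-log concentrations up to 100 uM in 0.5% DMSO. ACOX1 mRNA was measured by qRT-PCR, normalized to ACTB/GAPDH/POLR2A, and fitted bidirectionally versus DMSO.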

Read-out in assay [14]: Alkaline Phosphatase, Placental (ALPP) gene, ALPP (gene 250)
As to the kind of experiment: LTEA_HepaRG_ALPP: Life Technologies and Expression Analysis (LTEA) Assay for Alkaline Phosphatase, Placental (ALPP) gene using HepaRG (AID 2283468). An outline of the steps:
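ALPP transcript level, measured by qRT-PCR and normalized to three housekeeping genes (ACTB, GAPDH, POLR2A), after 48 h dosing of differentiated HepaRG in serum-free induction medium. Top concentration 100 uM with half-log dilutions (8 points, 0.5% DMSO, duplicates); bidirectional fitting relative to DMSO.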

Read-out in assay [15]: Bcl-2 (BAD) gene, BAD (gene 572)
Put plainly: LTEA_HepaRG_BAD: Life Technologies and Expression Analysis (LTEA) Assay for Bcl-2 (BAD) gene using HepaRG (AID 2283469). The method, boiled down: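 Differentiated HepaRG cells were exposed in duplicate in 0.5% DMSO for 48 h to eight-point half-log concentrations up to 100 uM. BAD mRNA was measured by Fluidigm TaqMan qRT-PCR, normalized to ACTB, GAPDH and POLR2A, and fitted bidirectionally against DMSO.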

Read-out in assay [16]: Bcl-2 (BAX) gene, BAX (gene 581)
Put plainly: LTEA_HepaRG_BAX: Life Technologies and Expression Analysis (LTEA) Assay for Bcl-2 (BAX) gene using HepaRG (AID 2283470). An outline of the steps:
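Differentiated HepaRG cells exposed 48 h in serum-free induction medium, eight half-log concentrations from 100 uM, in duplicate, 0.5% DMSO vehicle. BAX mRNA by TaqMan qRT-PCR, normalised to ACTB, GAPDH and POLR2A.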

Read-out in assay [17]: growth arrest and DNA damage 45 (GADD45A), GADD45A (gene 1647)
As to the kind of experiment: LTEA_HepaRG_GADD45A: Life Technologies and Expression Analysis (LTEA) Assay for growth arrest and DNA damage 45 (GADD45A) using HepaRG (AID 2283458). An outline of the steps: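 Differentiated HepaRG cells exposed 48 h in serum-free induction medium to 8 concentrations, top 100 uM in half-log steps, 0.5% DMSO. GADD45A mRNA quantified by qRT-PCR, normalized to ACTB, GAPDH and POLR2A; bidirectional fit versus DMSO.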

Structures are written as SMILES. Values joined by “and” are separate entries in the source; they are usually repeats but may differ in a detail not shown here. Equal values may be shown once. Where a structure was tested more than once in an assay, its records may differ in their call. Active and inactive are the calls of the source. The calls were made as follows: active = hit-call score of the fitted dose curve at least 0.9, where 1 is the maximum; inactive = score below 0.9.

Chain of Broad substrate specificity ATP-binding cassette transporter ABCG2 (Homo sapiens) (Q9UNQ0 whole entry, looked up): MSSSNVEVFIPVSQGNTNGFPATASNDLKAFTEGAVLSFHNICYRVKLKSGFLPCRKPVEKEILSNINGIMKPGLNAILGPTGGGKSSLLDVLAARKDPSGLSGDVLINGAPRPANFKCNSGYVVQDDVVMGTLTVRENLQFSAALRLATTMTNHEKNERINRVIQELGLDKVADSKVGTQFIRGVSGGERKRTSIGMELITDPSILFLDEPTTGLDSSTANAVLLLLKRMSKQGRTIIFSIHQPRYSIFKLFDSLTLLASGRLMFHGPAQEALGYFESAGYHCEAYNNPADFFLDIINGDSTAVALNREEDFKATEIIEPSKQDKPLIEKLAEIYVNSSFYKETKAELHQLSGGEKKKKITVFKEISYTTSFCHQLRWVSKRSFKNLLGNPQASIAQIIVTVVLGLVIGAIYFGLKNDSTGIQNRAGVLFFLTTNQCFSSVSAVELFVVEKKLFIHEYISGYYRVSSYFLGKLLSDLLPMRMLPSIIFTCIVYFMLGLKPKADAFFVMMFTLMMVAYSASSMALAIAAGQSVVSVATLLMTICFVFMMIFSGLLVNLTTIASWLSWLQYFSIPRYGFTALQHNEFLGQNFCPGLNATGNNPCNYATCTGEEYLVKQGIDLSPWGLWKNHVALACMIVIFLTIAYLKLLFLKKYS

Regarding `O=C(O)C(F)(F)C(F)(F)C(F)(F)C(F)(F)C(F)(F)C(F)(F)C(F)(F)F`, the result in assay [1], in assay [2], in assay [3], in assay [4], in assay [5] and in assay [6] was inactive. The compound was called inactive in [7], in assay [8], in assay [9], in assay [10], in assay [11] and in assay [12]. In addition, the compound was called inactive in [14], in assay [15] and in assay [16]. Further, the AC50 in assay [4] was 50 µM (active); in assay [13], 3.48 µM (active) and 8.37 µM (active); in assay [14], 9.92 µM (active).

Regarding `CN1CSC(=S)N(C)C1`, the compound was called inactive in assay [1], in [3], in [4], in assay [5], in [6] and in assay [7]. Moreover, the call in assay [8], in assay [9], in [10], in assay [11], in assay [12] and in assay [13] was inactive. In addition, the compound was classed as inactive in assay [14], in assay [15] and in assay [16]. The half-maximal activity concentration (AC50) in assay [2] is 28.4 µM (active).

As for `CCC(C)Nc1c([N+](=O)[O-])cc(C(C)(C)C)cc1[N+](=O)[O-]` (stereo unspecified), the compound was called inactive in assay [1], in assay [3], in assay [4], in assay [17], in [5] and in [7]. Further, the compound was called inactive in assay [8], in [9], in assay [12], in [13], in assay [14] and in [15]. In addition, the call in assay [16] was inactive. For the same compound, the AC50 in assay [2] is 12.9 µM (active); in [6] it was 13 µM (active); in [10], 17.8 µM (active); in [11], 22 µM (active).

What is called AC50 is the midpoint of the concentration-response curve, whichever way the signal moves.
